For some of these results: Results with a measured potency or affinity are listed apart.
Columns and labels:
Design in all cases: scale not given: direction of the effect not stated beside the values
[1] = molecular target: Protein translocase subunit SecA (Escherichia coli (strain K12)) (UniProt P10408); assay: Assay to Identify E. coli SecA ATPase Inhibitors; format: functional; details: 30 µM
[2] = molecular target: T1, Ubiquitin-activating enzyme e1, putative (Leishmania donovani (strain BPK282A1)) (UniProt E9BSI1); assay: Leishmania donovani Ubiquitin Activating Enzyme (LdE1); format: functional; details: 30 µM
T1 sequence (whole entry): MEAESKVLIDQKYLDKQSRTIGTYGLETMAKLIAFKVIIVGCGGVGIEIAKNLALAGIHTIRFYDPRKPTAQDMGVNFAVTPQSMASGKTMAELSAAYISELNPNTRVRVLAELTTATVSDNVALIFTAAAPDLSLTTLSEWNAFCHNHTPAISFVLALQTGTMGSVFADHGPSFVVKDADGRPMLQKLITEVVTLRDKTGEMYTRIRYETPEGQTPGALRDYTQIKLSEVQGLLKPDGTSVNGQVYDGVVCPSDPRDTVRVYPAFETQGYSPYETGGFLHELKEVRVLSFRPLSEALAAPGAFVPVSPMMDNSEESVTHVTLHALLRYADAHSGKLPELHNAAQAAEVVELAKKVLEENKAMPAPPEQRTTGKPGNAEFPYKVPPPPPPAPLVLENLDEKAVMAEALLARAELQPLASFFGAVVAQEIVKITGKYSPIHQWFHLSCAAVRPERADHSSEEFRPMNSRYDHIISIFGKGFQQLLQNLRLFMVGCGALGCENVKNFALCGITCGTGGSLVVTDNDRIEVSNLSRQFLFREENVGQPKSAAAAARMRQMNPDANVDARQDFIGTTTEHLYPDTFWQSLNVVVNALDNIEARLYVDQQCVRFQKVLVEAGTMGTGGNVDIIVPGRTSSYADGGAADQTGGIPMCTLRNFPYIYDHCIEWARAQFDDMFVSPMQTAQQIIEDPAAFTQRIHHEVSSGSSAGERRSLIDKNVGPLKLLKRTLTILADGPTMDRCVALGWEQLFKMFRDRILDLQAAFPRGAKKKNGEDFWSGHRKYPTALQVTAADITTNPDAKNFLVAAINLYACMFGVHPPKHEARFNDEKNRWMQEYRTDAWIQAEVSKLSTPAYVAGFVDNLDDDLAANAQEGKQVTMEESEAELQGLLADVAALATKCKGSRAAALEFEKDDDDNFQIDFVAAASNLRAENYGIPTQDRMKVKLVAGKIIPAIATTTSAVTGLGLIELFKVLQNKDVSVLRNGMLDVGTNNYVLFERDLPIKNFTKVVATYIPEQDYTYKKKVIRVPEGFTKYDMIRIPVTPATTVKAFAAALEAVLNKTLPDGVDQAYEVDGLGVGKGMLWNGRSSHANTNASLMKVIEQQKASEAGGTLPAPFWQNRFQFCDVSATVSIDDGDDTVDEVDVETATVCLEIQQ

[3] = molecular target: AMP-activated protein kinase, AMPK (Homo sapiens) (UniProt P54646+O43741+P54619+Q9UGJ0+Q9Y478+Q13131+Q9UGI9); assay: AMP-dependent Kinase enzyme assay. An in vitro enzyme assay that detects ADP turnover that is directly proportional to AMPK activity. This uses naive AMPK that is activated during the assay with MK-8722; format: functional; details: 30 µM
[4] = molecular target: Sialic acid-binding Ig-like lectin 9 (Homo sapiens) (UniProt Q9Y336); assay: Hs-Siglec9 ALPHAscreen SOP 20170721; details: 10 µM
Sialic acid-binding Ig-like lectin 9 (Homo sapiens), sequence (Q9Y336 whole entry): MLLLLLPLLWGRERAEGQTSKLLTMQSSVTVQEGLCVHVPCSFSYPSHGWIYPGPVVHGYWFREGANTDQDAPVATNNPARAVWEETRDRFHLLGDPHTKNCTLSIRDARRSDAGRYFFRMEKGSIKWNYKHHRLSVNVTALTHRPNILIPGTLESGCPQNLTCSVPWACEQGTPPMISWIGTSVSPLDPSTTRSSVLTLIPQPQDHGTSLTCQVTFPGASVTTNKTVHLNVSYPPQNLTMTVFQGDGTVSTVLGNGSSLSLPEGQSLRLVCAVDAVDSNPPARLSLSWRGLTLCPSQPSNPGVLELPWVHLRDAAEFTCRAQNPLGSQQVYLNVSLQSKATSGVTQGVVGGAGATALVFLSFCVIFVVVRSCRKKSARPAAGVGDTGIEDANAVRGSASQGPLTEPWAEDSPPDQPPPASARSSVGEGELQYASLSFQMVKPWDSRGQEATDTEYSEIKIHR

Trypanosoma cruzi = assay: Trypanosoma cruzi phosphomannomutase and mannose-1-phosphate guanylyltransferase assay; format: functional; details: 10 µM
[5] = molecular target: T2, Arginase-2, mitochondrial (Homo sapiens) (UniProt P78540); assay: in vitro enzyme assay to detect the production of urea directly proportional to the activity of Arginase II; format: functional; details: 33.3 µM; also: in the data most compounds retested in dose-response had high values
T2 sequence (whole entry): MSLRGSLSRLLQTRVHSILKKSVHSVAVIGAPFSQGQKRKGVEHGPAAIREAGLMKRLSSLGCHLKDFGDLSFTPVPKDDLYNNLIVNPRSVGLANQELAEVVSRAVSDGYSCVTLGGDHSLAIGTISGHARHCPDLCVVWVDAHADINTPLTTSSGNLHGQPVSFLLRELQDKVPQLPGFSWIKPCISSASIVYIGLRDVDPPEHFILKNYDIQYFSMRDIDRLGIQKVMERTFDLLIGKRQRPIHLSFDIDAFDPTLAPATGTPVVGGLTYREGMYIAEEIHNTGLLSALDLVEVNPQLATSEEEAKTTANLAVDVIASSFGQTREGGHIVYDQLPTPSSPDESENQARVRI

[6] = molecular target: T3, Proteasome subunit beta (Trypanosoma cruzi) (UniProt O96673); assay: Trypanosoma cruzi proteasome chymotrypsin-like activity (TcProtChymo) assay.; also: in the data most compounds retested in dose-response had high values; format: functional; details: 9.37 µM
T3 sequence (whole entry): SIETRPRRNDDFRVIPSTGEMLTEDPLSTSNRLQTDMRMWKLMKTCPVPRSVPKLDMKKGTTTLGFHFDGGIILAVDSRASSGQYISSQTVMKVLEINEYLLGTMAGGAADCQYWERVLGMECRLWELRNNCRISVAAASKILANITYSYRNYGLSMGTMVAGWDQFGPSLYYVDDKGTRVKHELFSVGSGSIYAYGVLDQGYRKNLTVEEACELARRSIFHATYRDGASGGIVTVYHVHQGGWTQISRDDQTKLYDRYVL

Homo sapiens = species on record: Homo sapiens; assay: To identify inhibition of the IFN signalling (Jak-Stat) pathway via expression of an eGFP reporter gene under the control of an IFN-stimulated response element (ISRE) containing MxA promoter.; format: functional; details: 30 µM
[7] = molecular target: T4, Tyrosyl-tRNA synthetase, putative (Trypanosoma cruzi (strain CL Brener)) (UniProt Q4DSP6); assay: Trypanosoma cruzi tyrosyl tRNA synthetase (TcYRS) _High Tyrosine SOP; format: functional; details: 30 µM; also: in the data most compounds retested in dose-response had high values
T4 sequence (whole entry): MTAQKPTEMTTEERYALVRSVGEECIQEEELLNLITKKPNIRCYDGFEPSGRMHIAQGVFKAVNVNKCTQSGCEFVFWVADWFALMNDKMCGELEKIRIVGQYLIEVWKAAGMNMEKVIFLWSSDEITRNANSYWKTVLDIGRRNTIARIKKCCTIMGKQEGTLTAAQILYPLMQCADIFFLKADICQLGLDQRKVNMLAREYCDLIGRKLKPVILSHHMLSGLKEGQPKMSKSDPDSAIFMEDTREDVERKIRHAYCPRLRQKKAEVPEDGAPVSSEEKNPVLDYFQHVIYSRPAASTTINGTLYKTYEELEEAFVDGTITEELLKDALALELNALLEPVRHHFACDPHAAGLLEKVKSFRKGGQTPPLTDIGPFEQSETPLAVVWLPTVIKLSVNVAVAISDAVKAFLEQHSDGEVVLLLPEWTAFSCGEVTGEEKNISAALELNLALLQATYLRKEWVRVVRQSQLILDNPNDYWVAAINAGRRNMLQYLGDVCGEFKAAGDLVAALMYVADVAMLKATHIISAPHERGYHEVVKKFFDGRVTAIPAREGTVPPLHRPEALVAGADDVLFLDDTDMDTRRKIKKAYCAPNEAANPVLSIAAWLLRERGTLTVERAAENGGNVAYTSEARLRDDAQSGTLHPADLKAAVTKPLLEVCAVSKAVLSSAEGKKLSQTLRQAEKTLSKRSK

[8] = molecular target: T4, Tyrosyl-tRNA synthetase, putative (Trypanosoma cruzi (strain CL Brener)); assay: Trypanosoma cruzi tyrosyl tRNA synthetase (TcYRS) SOP; format: functional; details: 30 µM
[9] = molecular target: Chromo domain-containing protein 1 (Saccharomyces cerevisiae (strain ATCC 204508 / S288c) (Baker's yeast)) (UniProt P32657); assay: ScCHD-1 Enzyme Inhibition Assay; format: functional; details: 30 µM; also: in the data most compounds retested in dose-response had high values
Chromo domain-containing protein 1 (Saccharomyces cerevisiae (strain ATCC 204508 / S288c) (Baker's yeast)), sequence (P32657 whole entry, the tested form may be a part): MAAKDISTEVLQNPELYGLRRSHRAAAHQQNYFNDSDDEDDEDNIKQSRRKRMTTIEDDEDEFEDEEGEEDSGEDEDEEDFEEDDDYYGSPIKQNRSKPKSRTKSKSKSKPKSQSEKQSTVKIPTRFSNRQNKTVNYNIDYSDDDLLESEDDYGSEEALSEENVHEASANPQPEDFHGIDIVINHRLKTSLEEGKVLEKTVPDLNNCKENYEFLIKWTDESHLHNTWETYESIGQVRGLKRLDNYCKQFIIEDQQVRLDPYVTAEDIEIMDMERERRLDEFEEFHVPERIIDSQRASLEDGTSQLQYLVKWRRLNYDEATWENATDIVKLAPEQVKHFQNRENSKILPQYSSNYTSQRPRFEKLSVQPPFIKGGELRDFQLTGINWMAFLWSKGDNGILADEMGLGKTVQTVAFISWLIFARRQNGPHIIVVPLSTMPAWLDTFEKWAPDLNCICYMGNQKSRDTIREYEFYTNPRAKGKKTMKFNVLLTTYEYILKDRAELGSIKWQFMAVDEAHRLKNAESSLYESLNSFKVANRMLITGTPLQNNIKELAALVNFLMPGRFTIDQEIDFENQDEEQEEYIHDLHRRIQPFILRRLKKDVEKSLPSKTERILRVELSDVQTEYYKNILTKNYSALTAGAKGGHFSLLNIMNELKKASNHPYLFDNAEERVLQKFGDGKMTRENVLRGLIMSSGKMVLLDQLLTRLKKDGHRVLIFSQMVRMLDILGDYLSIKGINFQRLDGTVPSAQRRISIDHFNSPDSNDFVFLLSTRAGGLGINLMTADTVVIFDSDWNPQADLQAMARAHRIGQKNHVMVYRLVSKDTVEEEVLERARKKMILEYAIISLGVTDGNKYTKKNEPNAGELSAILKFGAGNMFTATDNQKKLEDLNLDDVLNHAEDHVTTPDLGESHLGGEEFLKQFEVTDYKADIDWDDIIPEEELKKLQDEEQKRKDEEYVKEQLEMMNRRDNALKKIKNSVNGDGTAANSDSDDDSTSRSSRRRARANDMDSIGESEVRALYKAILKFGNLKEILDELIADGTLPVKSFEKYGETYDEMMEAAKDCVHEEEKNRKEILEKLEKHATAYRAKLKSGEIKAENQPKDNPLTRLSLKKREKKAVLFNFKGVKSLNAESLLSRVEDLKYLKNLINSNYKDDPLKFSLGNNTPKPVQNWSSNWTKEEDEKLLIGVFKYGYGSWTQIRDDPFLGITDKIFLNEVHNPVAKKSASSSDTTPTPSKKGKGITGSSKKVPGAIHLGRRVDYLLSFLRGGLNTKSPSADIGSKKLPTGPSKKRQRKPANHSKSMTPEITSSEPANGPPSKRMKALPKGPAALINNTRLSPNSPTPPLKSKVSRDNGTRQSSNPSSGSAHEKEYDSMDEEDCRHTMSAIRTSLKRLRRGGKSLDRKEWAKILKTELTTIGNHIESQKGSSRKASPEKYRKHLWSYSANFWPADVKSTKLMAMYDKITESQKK

Protein translocase subunit SecA (Escherichia coli (strain K12)), sequence (P10408 whole entry): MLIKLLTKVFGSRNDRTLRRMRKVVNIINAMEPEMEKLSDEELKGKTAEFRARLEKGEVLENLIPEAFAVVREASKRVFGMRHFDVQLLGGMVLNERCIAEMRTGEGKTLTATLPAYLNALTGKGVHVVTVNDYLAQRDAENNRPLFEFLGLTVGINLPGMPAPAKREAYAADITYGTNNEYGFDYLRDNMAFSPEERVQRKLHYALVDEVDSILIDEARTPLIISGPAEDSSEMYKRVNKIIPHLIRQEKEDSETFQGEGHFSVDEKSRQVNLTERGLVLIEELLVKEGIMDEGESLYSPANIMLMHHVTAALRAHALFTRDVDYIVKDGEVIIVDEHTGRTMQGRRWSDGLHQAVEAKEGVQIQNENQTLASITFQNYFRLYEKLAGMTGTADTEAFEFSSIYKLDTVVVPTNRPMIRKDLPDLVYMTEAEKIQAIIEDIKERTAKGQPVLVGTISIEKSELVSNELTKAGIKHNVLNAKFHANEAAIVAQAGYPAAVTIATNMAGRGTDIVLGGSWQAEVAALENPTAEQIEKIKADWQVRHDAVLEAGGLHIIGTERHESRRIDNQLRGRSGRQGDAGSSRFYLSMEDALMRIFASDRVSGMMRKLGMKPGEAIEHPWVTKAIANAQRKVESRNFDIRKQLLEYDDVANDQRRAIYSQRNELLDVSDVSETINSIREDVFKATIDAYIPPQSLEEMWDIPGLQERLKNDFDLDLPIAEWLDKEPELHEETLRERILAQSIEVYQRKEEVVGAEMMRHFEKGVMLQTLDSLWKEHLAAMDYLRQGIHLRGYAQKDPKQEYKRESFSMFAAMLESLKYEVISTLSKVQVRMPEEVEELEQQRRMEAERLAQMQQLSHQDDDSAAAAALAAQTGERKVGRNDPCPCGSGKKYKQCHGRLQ

Row | SMILES | Percent Effect [1] | Percent Effect [2] | Percent Effect [3] | Percent Effect [4] | Percent Effect (Trypanosoma cruzi) | Percent Effect [5] | Percent Effect [6] | Percent Effect (Homo sapiens) | Percent Effect [7] | Percent Effect [8] | Percent Effect [9]
1 | Cc1cccc(C(=O)N2C[C@@H]3CCN(c4cccnc4)C[C@@H]3C2)c1 | -6.42% | 2.67% | 9.98% | -2.65% | -1.38% | 0.233% | 1.67% | 16.4% | 1.06% | -3.85% | -3.21%
2 | O=C1CC(c2cccnc2)c2c(c(C(=O)O)cn2-c2ccccc2)N1 (configuration not stated) | -3.57% | 6.67% | -32.4% | -0.792% | -3.14% | 6.16% | 14.6% | 11.4% | 3.17% | 10.3% | -8.81%
3 | CCc1nnc2n1CCN(C(=O)c1ccc(-c3ccco3)nc1C)C2 | -6.22% | 17.7% | -3.04% | 13.8% | 5.57% | -2.28% | 12.5% | 2.35% | 10.3% | 16.5% | -9.52%
4 | COc1cc(C(=O)Nc2nc(C)no2)ccc1C | -6.11% | 25.3% | -1.3% | -0.471% | 3.12% | -4.56% | 4.83% | 33.2% | 7.39% | 26.6% | -8.84%
5 | Cc1ccc(C(=O)N(C)Cc2cc(Br)cs2)c(=O)[nH]1 | 1.09% | 7.89% | 5.18% | -2.8% | -3.8% | -3.55% | 23.3% | 0.327% | 5.32% | 7.79% | -3.78%
6 | Cc1cnn(CCNCc2nc(COc3ccc(F)cc3)no2)c1 | -2.17% | 2.63% | 1.92% | 0.726% | 0.94% | 1.92% | 12.7% | 11.9% | 4.41% | -29.3% | -8.97%
7 | Cc1nc2ccnn2c(C)c1CCC(=O)N1CCN(C2CC2)CC1 | -4.83% | 18.4% | 9.42% | -13.6% | -7.38% | 0.719% | 10.9% | 7.93% | 4.43% | 13.6% | -7.28%
8 | CN(c1ccc(F)c(F)c1)S(=O)(=O)c1cc(C(=O)O)cs1 | -0.362% | -5.41% | -0.676% | 1.81% | -6.32% | -1.6% | -5.95% | 10.4% | -0.493% | -1.24% | -2.7%
9 | Cc1cc(C)n(C2CCCN(C(=O)c3cnc4onc(C)c4c3)C2)n1 (configuration not stated) | -2.86% | 5.2% | 2.66% | 12.3% | -1.08% | 4.84% | 4.77% | 38.1% | 1.91% | 9.41% | -15.5%
10 | Cn1ccnc1CC1CCCN(C(=O)Nc2cccn(C)c2=O)C1 (configuration not stated) | -3.36% | 5.41% | -17.1% | 6.3% | 2.93% | 27.9% | 12.9% | 4.41% | 8.91% | 13.4% | -5.06%
11 | CC(C)c1nc(C2CCCN2CC(=O)N2CCc3ccccc32)no1 (configuration not stated) | -3.88% | -7.89% | 5.96% | 5.77% | -2.82% | -1.15% | -2.51% | -0.0405% | -3.43% | -4.88% | 6.73%
12 | CN(C)C(=O)C1CN(Cc2cscn2)CCN(S(C)(=O)=O)C1 (configuration not stated) | -11.5% | 17.6% | -0.331% | 3.06% | 1.98% | -1.16% | 6.55% | 2.48% | 7.53% | 19.5% | -22.4%
13 | Cc1nc(CN2CCCC(NCCOCC(F)(F)F)C2)no1 (configuration not stated) | -6.82% | 7.59% | -4.02% | 0.79% | 4.44% | -1.52% | 4.18% | -2.76% | 4.43% | 8.86% | -5.18%
14 | COC(C(=O)N1CCN(c2cccc(Cl)c2)C(=O)C1)c1ccccc1 (configuration not stated) | -1.02% | 0% | 0.72% | 1% | -2.7% | 3.33% | 14.7% | 0.627% | 3.7% | 9.76% | -4.32%
15 | COCCN1CCCC(c2nc3c([nH]2)CC(C)(C)CNC3=O)C1 (configuration not stated) | 0.299% | 5.41% | -1.1% | 13.4% | 2.32% | 25.2% | 12.4% | 10.5% | 5.82% | 9.76% | 0.619%
16 | O=C(NCC(F)(F)F)NC1CCCc2c1cnn2CCO (configuration not stated) | -4.5% | 16% | -9.15% | 18.8% | 5.36% | 12.5% | 12.4% | 7.67% | 2.73% | 16.1% | 105%
17 | Cc1ccc(N2CC3(COCCN(Cc4cccnc4)C3)OCC2=O)s1 (configuration not stated) | -6.13% | 2.6% | 20.6% | -4.32% | -2.27% | 0.645% | 4.18% | 21.4% | -2.12% | -3.85% | -1.59%
